From PubChem BioAssay AID729 (The Scripps Research Institute Molecular Screening Center, 2007)
Out of some 97,000 compounds screened, about 450 (0.46%) were called active. No stated cut-off is given here; in the data, active means activation above about 16%; inactive means the rest. The list comes from a sample in which actives are over-represented; it also holds similar structures and randomly drawn compounds.

Target: Sphingosine 1-phosphate receptor 2 (Homo sapiens) (UniProt O95136)
Test: S1P2 receptor agonists, primary screen, cell-based (AID 729);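 further: 0% = vehicle low control and 100% = maximal reference agonist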
Conditions: S1P2-expressing cell line, agonist reporter read-out; at 4.5 µM; stronger effect = higher value

Sequence of Sphingosine 1-phosphate receptor 2 (Homo sapiens) (O95136 whole entry, looked up): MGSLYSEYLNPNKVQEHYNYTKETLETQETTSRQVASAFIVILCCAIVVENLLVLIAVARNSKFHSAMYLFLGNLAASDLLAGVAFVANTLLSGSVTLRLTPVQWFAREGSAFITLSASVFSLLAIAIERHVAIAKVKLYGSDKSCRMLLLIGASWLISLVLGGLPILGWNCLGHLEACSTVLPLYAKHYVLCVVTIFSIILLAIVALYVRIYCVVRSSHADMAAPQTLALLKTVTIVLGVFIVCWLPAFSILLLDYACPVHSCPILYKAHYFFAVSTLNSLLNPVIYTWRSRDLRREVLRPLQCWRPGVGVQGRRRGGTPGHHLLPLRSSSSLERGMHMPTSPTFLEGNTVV

activation, inactive:
CNC(=O)CN1C(=O)c2ccccc2S1(=O)=O -1.63%
CCCc1nnc(NC(=O)CN2C(=O)c3ccccc3S2(=O)=O)s1 -3.54%
Nc1c(C(=O)NCc2ccccc2)sc2nc3c(cc12)C(=O)CCC3 -2.41%
Cn1cnc([N+](=O)[O-])c1Nc1ccccc1O -3.11%
CC(C)C(=O)Nc1ccc2c(c1)oc1ccccc12 0.25%
O=C(Cc1ccc2c(c1)CCCC2)Nc1ccccc1Cl -3.38%
CCOC(=O)c1nnn(-c2nonc2-n2cccc2)c1CN1CCOCC1 -2.91%
O=C1Nc2ccc(Br)cc2/C1=N/N=C/C1=C(N2CCOCC2)C(=C\c2ccccc2)/CC1 -5.74%
C=C(C)Cn1c(N2CCN(CC)CC2)nc2c1c(=O)[nH]c(=O)n2C -3.08%
Cc1sc(NC(=O)C2C3CCC(O3)C2C(=O)O)c(C(=O)OC(C)C)c1-c1ccc(Cl)cc1 (stereo not drawn) -9.04%
COc1ccc(CSc2nc(N3CCOCC3)c3c(c2C#N)CC(C)(C)OC3)cc1 -4.98%
CCOC(=O)c1sc(NC(=O)c2ccncc2)nc1C -5.01%
COc1ccc(C2C(C(C)=O)=C(O)C(=O)N2Cc2cccnc2)cc1 (stereo not drawn) -3.66%
Cn1c(=O)n(C)c2cc(/C=N/NC(=O)c3cccc(Br)c3)ccc21 -7.52%
C/C(=N\NS(=O)(=O)c1cccc([N+](=O)[O-])c1)c1cc2ccccc2o1 -4.08%
CCCCNC(=O)CCNC(=O)c1ccc(C(C)(C)C)cc1 -3.72%
COc1cc(C(O)c2nc3ccccc3n2C)cc(OC)c1OC (stereo not drawn) -6.52%
COc1ccccc1C(c1nnnn1C(C)(C)C)N1CCN(Cc2ccccc2)CC1 (stereo not drawn) -7.69%
COc1ccccc1Nc1ncnc2c1oc1ccccc12 -9.1%
CN(C)S(=O)(=O)c1ccc(N2CCCC2)c(C(=O)NCc2ccccc2)c1 -3.61%
O=Cc1c(N2CCN(c3cccc(Cl)c3)CC2)nc2ccccn2c1=O -4.84%
COc1ccccc1N1CC(C(=O)Nc2ccc(S(=O)(=O)N3CCOCC3)cc2)CC1=O (stereo not drawn) -6.57%
O=C(NCc1ccco1)C1CCCN(S(=O)(=O)c2ccccc2)C1 (stereo not drawn) -2.97%
OC(C#CCN1CCOCC1)(c1ccccc1)C1CCCCC1 (stereo not drawn) -4.7%
COc1ccc(-c2nc3ccccc3n2CCC(C)C)cc1OC -4.13%
NC1=NC(=O)C2(COC(c3ccccc3Cl)OC2)S1 (stereo not drawn) -5.49%
O=C(/C=C/c1cccs1)c1cc(Cl)ccc1OC(=O)N1CCOCC1 -8.27%
Cc1cc(C)n(-c2nc(O)cc(=O)[nH]2)n1 -4.33%
CCOc1ccccc1N(CC(=O)Nc1ccccc1C(=O)OC)S(C)(=O)=O -7.41%
CCn1cc(C(=O)NCc2ccc3c(c2)OCO3)c2cc(OC)c(OC)cc2c1=O 14.1%
COC(=O)c1cc(OC)c(OC)cc1NC(=O)CSc1ccc(C)cc1 -4.04%
O=C(CCCCCn1c(=O)[nH]c2ccccc2c1=O)NCCc1c[nH]c2ccccc12 -8.42%
Nc1nc(Br)c2ccccc2c1-c1ccc(F)cc1 4.89%
COCCNC(=O)Cn1cc(C(=O)c2cccs2)c2ccccc21 -4.41%
O=C1CCCc2nn(-c3ccccc3)nc21 -3.05%
CC(C)(C)OC(=O)c1c(N)n(CCCN2CCCC2=O)c2nc3ccccc3nc12 0.36%
COc1ccc(SCc2noc(C(=O)NCC3CCCO3)c2C(=O)O)cc1 (stereo not drawn) -7.32%
COc1ccc(-n2nnnc2SCC(=O)Nc2ccccc2)cc1 -5.85%
CCNC(=O)NC(=O)C(C)OC(=O)c1cc(S(=O)(=O)N2CCCCCC2)ccc1OC (stereo not drawn) -4.87%
CSCc1cc(N(C)C)nc(SCc2ccc(Cl)cc2Cl)n1 -6.28%
O=C(CN1CCN(S(=O)(=O)c2ccc3ccccc3c2)CC1)NC(=O)NC1CCCCC1 -7.63%
COc1ccc(CCNC(=O)CN(c2ccccc2)S(C)(=O)=O)cc1OC -5.51%
Cn1nnnc1SCC(=O)Nc1ccccc1C(=O)NC1CC1 -4.5%
C=CCn1c(-c2ccc(Cl)cc2)ccc(C#N)c1=O -1.04%

activation, active:
COC(=O)C1=CN(C)C=C(C(=O)OC)C1c1ccc(Cl)cc1Cl 32.1%
C=CCn1c2ccccc2c2nnc(SC(CC)C(=O)Nc3nc(C)c(C(=O)OCC)s3)nc21 (stereo not drawn) 21.9%
O=c1[nH]c(-c2cccs2)nc2ccccc12 71.4%
CCCNC(=O)c1c(N)n(-c2ccc(S(N)(=O)=O)cc2)c2nc3ccccc3nc12 25.6%
